Experimental data from PubChem BioAssay (EPA / NIEHS).
Inconclusive results are not listed. Calls of active or inactive are those of the source. The calls were made as follows, unless noted: active = hit-call score of the fitted dose curve at least 0.9, where 1 is the maximum; inactive = score below 0.9.

How the values were obtained:
[1] = biological target: CCAAT/enhancer-binding protein beta (Homo sapiens) (UniProt P17676); assay: ATG_C_EBP_CIS: Attagene CIS-FACTORIAL HepG2 Assay for human CCAAT/Enhancer Binding Protein (C/EBP) beta (AID 2282927); conditions: HepG2 Attagene cis-factorial transcription factor reporter; actives raise or lower the signal
Sequence of CCAAT/enhancer-binding protein beta (Homo sapiens) (P17676 whole entry, looked up, the tested form may be a part): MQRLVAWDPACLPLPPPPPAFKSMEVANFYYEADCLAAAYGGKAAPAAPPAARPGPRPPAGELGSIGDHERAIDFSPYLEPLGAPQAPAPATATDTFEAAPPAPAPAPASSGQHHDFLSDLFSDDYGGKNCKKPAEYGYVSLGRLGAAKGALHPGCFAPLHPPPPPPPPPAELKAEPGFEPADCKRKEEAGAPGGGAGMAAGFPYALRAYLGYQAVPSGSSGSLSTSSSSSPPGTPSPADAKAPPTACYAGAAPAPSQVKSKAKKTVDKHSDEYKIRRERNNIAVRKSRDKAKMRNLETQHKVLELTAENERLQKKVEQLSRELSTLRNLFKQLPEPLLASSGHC
Summary of the method: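 Endogenous C/EBPb-driven reporter transcripts measured in transfected human HepG2 cells at 24 h via RT-PCR and capillary electrophoresis of labelled fragments. Activity fitted in both directions relative to DMSO baseline.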

[2] = ATG_CMV_CIS: Attagene CIS-FACTORIAL HepG2 Assay for human CMV (Internal Marker) (AID 2282928); conditions: HepG2 CMV promoter reporter, transcription factor profiling; actives raise or lower the signal;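 also: endpoint acts as a background internal control marker rather than a target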
Summary of the method: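 24 h chemical treatment, HepG2 with transient multi-reporter transfection; RNA → oligo(dT) RT → PCR → 6-FAM extension → HpaI digest → CE fluorescence. Bidirectional fit, DMSO negative control.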

[3] = biological target: Aryl hydrocarbon receptor (Homo sapiens) (UniProt P35869); assay: ATG_Ahr_CIS: Attagene CIS-FACTORIAL HepG2 Assay for human Aryl Hydrocarbon Receptor (Ahr) (AID 2282930); conditions: HepG2 AhR cis-factorial reporter transcription; actives raise or lower the signal
Sequence of Aryl hydrocarbon receptor (Homo sapiens) (P35869 whole entry, looked up): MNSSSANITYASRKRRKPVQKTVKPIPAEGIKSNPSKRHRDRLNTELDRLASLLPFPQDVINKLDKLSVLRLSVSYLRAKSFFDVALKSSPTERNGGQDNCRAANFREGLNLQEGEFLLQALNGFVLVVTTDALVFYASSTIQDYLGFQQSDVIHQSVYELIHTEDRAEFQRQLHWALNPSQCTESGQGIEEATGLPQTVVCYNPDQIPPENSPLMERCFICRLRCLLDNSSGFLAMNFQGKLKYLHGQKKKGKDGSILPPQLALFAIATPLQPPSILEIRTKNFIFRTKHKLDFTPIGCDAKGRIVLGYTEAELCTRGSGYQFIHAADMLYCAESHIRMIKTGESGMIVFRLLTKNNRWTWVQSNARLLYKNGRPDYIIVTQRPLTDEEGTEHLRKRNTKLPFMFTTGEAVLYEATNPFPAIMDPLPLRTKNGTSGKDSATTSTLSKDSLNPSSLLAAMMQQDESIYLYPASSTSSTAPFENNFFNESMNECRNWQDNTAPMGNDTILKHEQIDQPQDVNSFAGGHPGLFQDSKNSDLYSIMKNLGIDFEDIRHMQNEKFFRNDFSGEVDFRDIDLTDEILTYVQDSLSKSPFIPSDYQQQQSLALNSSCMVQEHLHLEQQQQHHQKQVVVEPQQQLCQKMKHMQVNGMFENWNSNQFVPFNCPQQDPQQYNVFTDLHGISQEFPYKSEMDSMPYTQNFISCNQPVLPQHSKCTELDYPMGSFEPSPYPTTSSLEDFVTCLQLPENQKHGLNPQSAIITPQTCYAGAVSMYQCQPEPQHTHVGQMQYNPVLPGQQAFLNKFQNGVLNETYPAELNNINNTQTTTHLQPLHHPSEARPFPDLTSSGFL
Summary of the method: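 Reporter mRNA levels, quantified by RT-PCR and fluorescent capillary electrophoresis, reflect endogenous AhR transcriptional activity in HepG2 cells carrying transfected cis-promoter reporter constructs. Readout at 24 h post-dose; gain or loss fitted against DMSO baseline.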

[4] = ATG_AP_1_CIS: Attagene CIS-FACTORIAL HepG2 Assay for human Activator Protein 1 (AP-1) (AID 2282931); conditions: HepG2 Attagene cis-factorial AP-1 reporter mRNA; actives raise or lower the signal
Summary of the method: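 We transfected HepG2 cells transiently with a set of cis-regulated reporter transcription units, dosed them for 24 h, and quantified reporter mRNA via RT-PCR and capillary electrophoresis, scoring gain or loss of signal relative to DMSO.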

[5] = ATG_EGR_CIS: Attagene CIS-FACTORIAL HepG2 Assay for human Early Growth Response 1 (EGR1) (AID 2282938); conditions: HepG2 Attagene CIS-FACTORIAL EGR reporter mRNA; actives raise or lower the signal
Summary of the method: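 Multiplexed cis-reporter system in human hepatoma HepG2 cells, transiently transfected. Cells are dosed for 24 h; reporter transcripts are amplified, fluorescently tagged and sized by capillary electrophoresis, with DMSO as negative control.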

[6] = ATG_GLI_CIS: Attagene CIS-FACTORIAL HepG2 Assay for human Zinc Finger Protein GLI1 (AID 2282945); conditions: HepG2, Attagene cis-factorial reporter mRNA, GLI element; actives raise or lower the signal
Summary of the method: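 Bidirectional curve fits relative to DMSO, using reporter mRNA levels from RT-PCR plus capillary electrophoresis. Cells were HepG2 transiently carrying cis-regulated reporter constructs, harvested 24 h after dosing.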

[7] = ATG_ISRE_CIS: Attagene CIS-FACTORIAL HepG2 Assay for human Interferon Regulatory Factor 1 (IRF1) binding to an Interferon-Stimulated Response Element (ISRE) (AID 2282948); conditions: HepG2 ISRE cis-reporter (Attagene), mRNA transcription readout; actives raise or lower the signal
Summary of the method: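 Multiplexed mRNA reporter readout in human liver HepG2 cells: cis-element-driven reporters transfected, compound added for 24 h, transcripts amplified, fluorescently labelled and sized by capillary electrophoresis; curve fitting bidirectional against DMSO.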

[8] = ATG_M_06_CIS: Attagene CIS-FACTORIAL HepG2 Assay for M06 Transcription Factor (Internal Marker) (AID 2282950); conditions: HepG2 Attagene CIS-FACTORIAL M06 internal marker reporter; actives raise or lower the signal
Summary of the method: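 HepG2 liver cells, 24 h exposure. Reporter transcripts from transfected cis-element constructs quantified by RT-PCR/capillary electrophoresis fluorescence. Bidirectional curve fit against DMSO.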

[9] = biological target: Hypoxia-inducible factor 1-alpha (Homo sapiens) (UniProt Q16665); assay: ATG_HIF1a_CIS: Attagene CIS-FACTORIAL HepG2 Assay for human Hypoxia Inducible Factor 1 (HIF1A) (AID 2282951); conditions: HepG2 Attagene cis-factorial HIF1a reporter transcription; actives raise or lower the signal
Sequence of Hypoxia-inducible factor 1-alpha (Homo sapiens) (Q16665 whole entry, looked up): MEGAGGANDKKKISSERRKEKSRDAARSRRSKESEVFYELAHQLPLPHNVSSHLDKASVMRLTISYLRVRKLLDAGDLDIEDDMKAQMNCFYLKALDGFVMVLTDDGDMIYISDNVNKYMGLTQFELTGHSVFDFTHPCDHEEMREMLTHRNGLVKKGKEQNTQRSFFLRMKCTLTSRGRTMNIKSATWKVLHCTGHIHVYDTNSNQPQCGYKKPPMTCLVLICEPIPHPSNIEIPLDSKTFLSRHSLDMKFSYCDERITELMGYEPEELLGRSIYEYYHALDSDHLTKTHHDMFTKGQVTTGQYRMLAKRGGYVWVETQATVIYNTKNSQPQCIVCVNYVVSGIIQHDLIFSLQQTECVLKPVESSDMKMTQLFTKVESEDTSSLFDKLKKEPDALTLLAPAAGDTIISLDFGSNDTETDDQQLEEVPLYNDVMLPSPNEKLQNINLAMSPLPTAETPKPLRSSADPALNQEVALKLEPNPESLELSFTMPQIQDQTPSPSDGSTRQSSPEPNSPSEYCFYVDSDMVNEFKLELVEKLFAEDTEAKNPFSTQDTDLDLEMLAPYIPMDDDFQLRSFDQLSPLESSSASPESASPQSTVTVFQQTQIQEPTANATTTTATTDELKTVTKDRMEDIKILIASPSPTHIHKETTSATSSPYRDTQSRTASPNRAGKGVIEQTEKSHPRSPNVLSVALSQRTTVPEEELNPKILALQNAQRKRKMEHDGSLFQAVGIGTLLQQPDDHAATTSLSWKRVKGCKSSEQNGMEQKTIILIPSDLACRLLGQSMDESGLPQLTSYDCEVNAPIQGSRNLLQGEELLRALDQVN
Summary of the method: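 Cis-element reporter constructs were transiently transfected into HepG2 cells, which were treated for 24 h; reporter RNA was reverse-transcribed, amplified, labelled and resolved by capillary electrophoresis.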

[10] = biological target: Heat shock factor protein 1 (Homo sapiens) (UniProt Q00613); assay: ATG_HSE_CIS: Attagene CIS-FACTORIAL HepG2 Assay for human Heat Shock Transcription Factor 1 (HSE) (AID 2282953); conditions: HepG2 HSE cis-reporter, Attagene RNA transcription; actives raise or lower the signal
Sequence of Heat shock factor protein 1 (Homo sapiens) (Q00613 whole entry, looked up, the tested form may be a part): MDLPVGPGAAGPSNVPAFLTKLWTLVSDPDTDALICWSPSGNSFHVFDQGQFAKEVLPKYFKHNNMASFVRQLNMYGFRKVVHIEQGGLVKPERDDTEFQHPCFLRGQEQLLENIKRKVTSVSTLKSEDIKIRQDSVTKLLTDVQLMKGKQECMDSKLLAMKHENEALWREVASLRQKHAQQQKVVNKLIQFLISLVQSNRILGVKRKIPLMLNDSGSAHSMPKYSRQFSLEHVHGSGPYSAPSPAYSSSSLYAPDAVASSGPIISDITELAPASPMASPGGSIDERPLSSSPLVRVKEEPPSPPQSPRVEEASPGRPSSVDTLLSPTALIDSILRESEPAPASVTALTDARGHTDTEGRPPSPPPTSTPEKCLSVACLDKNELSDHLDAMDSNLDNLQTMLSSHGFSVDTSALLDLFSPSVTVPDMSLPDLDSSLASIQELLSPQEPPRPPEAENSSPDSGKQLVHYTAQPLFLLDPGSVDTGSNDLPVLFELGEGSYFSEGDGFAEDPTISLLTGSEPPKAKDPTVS
Summary of the method: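 Endogenous transcription factor activity captured via cis-promoter reporter units transfected into HepG2; treatment lasted 24 h. Fluorescence intensity of reporter fragments analysed with bidirectional curve fitting, DMSO baseline.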

[11] = ATG_TAL_CIS: Attagene CIS-FACTORIAL HepG2 Assay for human TAL Basal Promoter (AID 2282966); conditions: HepG2 Attagene cis-factorial TAL promoter reporter; actives raise or lower the signal;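 also: background control endpoint measuring basal TAL promoter reporter mRNA not a specific factor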
Summary of the method: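 Human hepatoma HepG2 cells, transfected with promoter-regulated reporter units, were treated 24 h. Reporter transcript levels, measured through RT-PCR and capillary electrophoresis, were fitted for gain or loss relative to DMSO.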

[12] = ATG_VDRE_CIS: Attagene CIS-FACTORIAL HepG2 Assay for human Vitamin D Receptor Element (VDRE) (AID 2282968); conditions: HepG2 VDRE cis-reporter transcription, actives raise or lower the signal
Summary of the method: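 Readout is VDRE-driven reporter mRNA reflecting endogenous factor activity in human HepG2 cells, sampled 24 h post-dose. Quantification used labelled RT-PCR products separated by capillary electrophoresis; bidirectional analysis relative to DMSO.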

[13] = biological target: X-box-binding protein 1 (Homo sapiens) (UniProt P17861); assay: ATG_Xbp1_CIS: Attagene CIS-FACTORIAL HepG2 Assay for human X-box Binding Protein 1 (XBP1) (AID 2282972); conditions: HepG2 XBP1 cis-element reporter, Attagene multiplex; actives raise or lower the signal
Sequence of X-box-binding protein 1 (Homo sapiens) (P17861 whole entry, looked up): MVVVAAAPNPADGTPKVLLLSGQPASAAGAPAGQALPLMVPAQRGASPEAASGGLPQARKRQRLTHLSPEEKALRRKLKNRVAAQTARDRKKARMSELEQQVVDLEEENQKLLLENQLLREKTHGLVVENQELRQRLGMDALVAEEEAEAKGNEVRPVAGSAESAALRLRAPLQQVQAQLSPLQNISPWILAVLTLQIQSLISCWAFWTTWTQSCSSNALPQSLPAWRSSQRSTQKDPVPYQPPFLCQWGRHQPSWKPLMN
Summary of the method: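 Multiplexed cis-reporter readout in transfected HepG2 liver cells. Exposure lasted 24 hours. Activity in either direction was fitted against DMSO as negative control and baseline.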

[14] = biological target: Transcriptional activator Myb (Homo sapiens) (UniProt P10242); assay: ATG_Myb_CIS: Attagene CIS-FACTORIAL HepG2 Assay for human Myeloblastosis (Myb) Proto-Oncogene Transcription Factor (AID 2282986); conditions: HepG2 Attagene CIS-FACTORIAL Myb reporter transcription; actives raise or lower the signal
Sequence of Transcriptional activator Myb (Homo sapiens) (P10242 whole entry, looked up): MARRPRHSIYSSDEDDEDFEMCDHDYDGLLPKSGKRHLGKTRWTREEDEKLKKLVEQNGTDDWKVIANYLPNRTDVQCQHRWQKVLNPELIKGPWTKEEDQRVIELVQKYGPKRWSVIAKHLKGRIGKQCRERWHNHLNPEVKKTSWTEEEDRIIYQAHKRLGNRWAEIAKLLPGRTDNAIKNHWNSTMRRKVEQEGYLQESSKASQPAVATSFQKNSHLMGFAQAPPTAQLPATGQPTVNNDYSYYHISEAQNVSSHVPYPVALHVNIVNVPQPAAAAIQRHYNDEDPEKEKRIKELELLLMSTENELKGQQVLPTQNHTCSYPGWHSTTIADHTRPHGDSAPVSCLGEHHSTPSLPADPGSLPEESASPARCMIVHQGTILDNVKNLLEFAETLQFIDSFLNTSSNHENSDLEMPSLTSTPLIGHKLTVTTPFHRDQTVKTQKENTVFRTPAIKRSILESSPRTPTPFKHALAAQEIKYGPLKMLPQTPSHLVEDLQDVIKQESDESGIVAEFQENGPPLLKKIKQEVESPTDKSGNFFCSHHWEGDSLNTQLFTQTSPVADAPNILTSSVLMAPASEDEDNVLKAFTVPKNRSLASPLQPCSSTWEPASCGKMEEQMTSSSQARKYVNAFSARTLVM
Summary of the method: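 Using HepG2 liver cells bearing transiently transfected cis-promoter reporter constructs, the assay measures induction or loss of reporter mRNA after 24 hours of dosing. Detection used fluorescently labeled RT-PCR products separated by capillary electrophoresis.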

[15] = biological target: Nuclear respiratory factor 1 (Homo sapiens) (UniProt Q16656); assay: ATG_NRF1_CIS: Attagene CIS-FACTORIAL HepG2 Assay for human Nuclear Respiratory Factor 1 (NRF1) Orphan Gene (AID 2282987); conditions: HepG2 NRF1 cis-element reporter, Attagene multiplex; actives raise or lower the signal
Sequence of Nuclear respiratory factor 1 (Homo sapiens) (Q16656 whole entry, looked up): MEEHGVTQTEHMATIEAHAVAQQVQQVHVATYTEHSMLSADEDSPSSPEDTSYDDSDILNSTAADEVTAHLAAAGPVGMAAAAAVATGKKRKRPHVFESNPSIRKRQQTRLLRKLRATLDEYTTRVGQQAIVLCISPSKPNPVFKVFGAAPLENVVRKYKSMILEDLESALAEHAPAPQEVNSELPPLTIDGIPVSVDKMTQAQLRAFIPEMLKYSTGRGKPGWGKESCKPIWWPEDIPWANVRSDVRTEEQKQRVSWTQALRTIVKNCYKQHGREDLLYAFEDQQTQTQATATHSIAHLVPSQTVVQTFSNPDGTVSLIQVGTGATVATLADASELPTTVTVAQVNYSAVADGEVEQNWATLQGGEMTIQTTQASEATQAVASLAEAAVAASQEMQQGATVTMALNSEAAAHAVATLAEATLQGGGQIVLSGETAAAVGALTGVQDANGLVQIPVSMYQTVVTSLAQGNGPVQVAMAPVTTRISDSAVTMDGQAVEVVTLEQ
Summary of the method: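 Reporter mRNA induction or loss in HepG2 cells after 24 h dosing; cis-regulated reporter constructs report endogenous transcription-factor activity. Quantified by RT-PCR/capillary electrophoresis fluorescence, DMSO-referenced.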

[16] = ATG_NFI_CIS: Attagene CIS-FACTORIAL HepG2 Assay for human Nuclear Factor I (NFI) (AID 2282989); conditions: HepG2 cis-regulatory reporter, NFI response element transcription; actives raise or lower the signal
Summary of the method: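 Cells: human liver HepG2, transiently transfected with promoter-regulated reporter transcription units. Exposure 24 h. Detection: fluorescent RT-PCR products separated by capillary electrophoresis, normalised to DMSO negative control.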

[17] = ATG_Oct_MLP_CIS: Attagene CIS-FACTORIAL HepG2 Assay for human Octamer-Binding Transcription Factor (Oct) (AID 2282993); conditions: HepG2 Attagene cis-factorial Oct reporter, mRNA; actives raise or lower the signal
Summary of the method: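 HepG2, transient MRTU transfection, cis promoter elements; 24 h dosing; RT-PCR/CE fluorescence read-out of reporter mRNA; fit both directions vs DMSO.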

[18] = biological target: Cellular tumor antigen p53 (Homo sapiens) (UniProt P04637); assay: ATG_p53_CIS: Attagene CIS-FACTORIAL HepG2 Assay for human p53 Transcription Factor (AID 2282994); conditions: HepG2 p53 cis-element reporter, Attagene mRNA; actives raise or lower the signal
Sequence of Cellular tumor antigen p53 (Homo sapiens) (P04637 whole entry, looked up, the tested form may be a part): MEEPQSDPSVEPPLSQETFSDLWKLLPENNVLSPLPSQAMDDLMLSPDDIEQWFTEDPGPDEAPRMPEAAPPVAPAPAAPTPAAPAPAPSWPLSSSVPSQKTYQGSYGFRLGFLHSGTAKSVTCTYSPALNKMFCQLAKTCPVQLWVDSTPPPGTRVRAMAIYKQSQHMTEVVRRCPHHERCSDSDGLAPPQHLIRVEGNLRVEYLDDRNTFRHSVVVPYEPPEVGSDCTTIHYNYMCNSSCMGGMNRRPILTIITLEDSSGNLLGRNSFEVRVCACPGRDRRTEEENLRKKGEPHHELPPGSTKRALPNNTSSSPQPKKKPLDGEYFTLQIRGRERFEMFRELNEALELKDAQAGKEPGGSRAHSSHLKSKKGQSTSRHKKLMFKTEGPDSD
Summary of the method: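 Steps: transfect HepG2 with multiplexed cis reporter constructs; dose chemicals 24 h; extract RNA, reverse-transcribe, PCR-amplify reporter sequences; FAM-label, HpaI-digest, resolve fragments by CE. Activity fitted both directions relative to DMSO.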

[19] = ATG_XTT_Cytotoxicity: Cytotoxicity Assessment in the Attagene TRANS-FACTORIAL HepG2 Assay (AID 2283584; active = hit-call score of the fitted dose curve at least 0.9, where 1 is the maximum;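 as to AC50: XTT signal for cell number as viability in transfected HepG2 cells; cells exposed to compound for 24 h before reading; active means loss of viability signal versus DMSO baseline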)
Summary of the method: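 24 h chemical exposure of reporter-transfected HepG2; XTT signal loss vs DMSO indicates cytotoxicity.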

[20] = ATG_NRF2_ARE_CIS: Attagene CIS-FACTORIAL HepG2 Assay for human Nuclear Factor Erythroid 2 Related Factor 2 (NFR2) response to Antioxidant Response Elements (ARE) (AID 2282992); conditions: HepG2 Attagene ARE/NRF2 reporter, transcription factor activity; actives raise or lower the signal;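 as to AC50: reporter mRNA level measured by RT-PCR and capillary electrophoresis fluorescence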
Summary of the method: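 Endogenous transcription factor activity in human liver HepG2 cells is tracked via a cis-element-driven reporter within a multiplexed set. mRNA induction is read by RT-PCR and capillary electrophoresis after 24 h, with DMSO as baseline.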

Measured: AC50

O=[N+]([O-])c1cc([N+](=O)[O-])c2ccccc2c1
active: [2] 23.5 µM | [3] 8.37 µM | [4] 14.5 µM
not listed: [19] | [20]
inactive: all other assays above

O=C1Nc2ccc(Cl)cc2C(c2ccccc2)=NC1O (stereo not drawn)
not listed: [5] | [6] | [7] | [15] | [16] | [20]
inactive: all other assays above

[CH3][Sn]([Cl])([Cl])[Cl]
active: [20] 57.6 µM
not listed: [19]
inactive: all other assays above

BrCBr
not listed: [8]
inactive: all other assays above

N#Cc1cccc(C#N)c1
inactive: all assays above

C=CC(=O)OCCCCOC(=O)C=C
active: [1] 168 µM | [2] 74 µM | [4] 186 µM | [5] 62.4 µM | [7] 54.1 µM | [9] 63.6 µM | [12] 33.5 µM | [20] 24.6 µM | [17] 37.7 µM | [18] 163 µM
inactive: [3] | [10] | [11] | [13] | [14] | [15] | [16] | [19]

COC(=O)c1ccccc1S(=O)(=O)NC(=O)Nc1nc(C)cc(C)n1
not listed: [10] | [18] | [19]
inactive: all other assays above

CCOC(=O)NC(=S)Nc1ccccc1NC(=S)NC(=O)OCC
active: [20] 5.19 µM
not listed: [11]
inactive: all other assays above

O=[N+]([O-])c1cc(C(F)(F)F)c(Cl)c([N+](=O)[O-])c1Cl
active: [2] 5.9 µM | [5] 4.82 µM | [7] 5.65 µM | [10] 5.39 µM | [12] 5.51 µM | [16] 6.17 µM | [20] 1.3 µM | [19] 57.7 µM
inactive: all other assays above

[Cl-].[Cl-].[Cl-].[Yb+3]
not listed: [4] | [5] | [7]
inactive: all other assays above

CCC[N+](=O)[O-]
active: [3] 68.9 µM
not listed: [6] | [7] | [20]
inactive: all other assays above

c1ccc2c(c1)CCCC2
inactive: all assays above

CNC(=O)Oc1cc(C)c(SC)c(C)c1
active: [2] 17.4 µM | [7] 100 µM | [12] 51.8 µM | [13] 68.3 µM | [17] 68.7 µM
not listed: [5] | [6] | [19] | [20]
inactive: all other assays above

CCC(C)c1cc(C(C)(C)C)cc(-n2nc3ccccc3n2)c1O (stereo not drawn)
not listed: [5] | [20]
inactive: all other assays above

CCOC(=O)COc1ccc(Cl)cc1Cl
not listed: [3] | [8] | [11] | [12]
inactive: all other assays above
